Measurements reported in PubChem BioAssay AID588342 (National Center for Advancing Translational Sciences (NCATS), 2011).
The whole screen tested about 360,000 compounds, of which about 25,000 (6.9%) were called active. A call without a number means that no potency is given here. Another 9% or so got no clear call; they are omitted. This is one part of a sample in which actives are shown more often than they occur. A number with no mark means an inactive call. Calls come from the whole dose curve; as a rule, active = well fitted inhibition curve with a large enough effect; inconclusive = small, poorly fitted or top-dose-only effect; inactive = flat fitted curve, though single readings scatter.

molecular target: Luciferin 4-monooxygenase (Photinus pyralis) (UniProt P08659); test: qHTS profiling assay for firefly luciferase inhibitor/activator using purifed enzyme and Km concentrations of substrates (counterscreen for miR-21 project); conditions: purified FLuc, luminescence inhibition; series mostly up to 57.5 µM; note: nearly all actives have a fitted effect of over 55% in size
In short: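 Purified P. pyralis luciferase, 10 nM final, with Km-level 10 uM D-luciferin and 10 uM ATP in 50 mM Tris acetate pH 7.5, 10 mM Mg acetate, 0.01% Tween-20, 0.05% BSA; 6-point qHTS titration about 60 µM downward; luminescence read.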
Potency is the fitted concentration of half-maximal effect.

Chain of Luciferin 4-monooxygenase (Photinus pyralis) (P08659 whole entry, looked up): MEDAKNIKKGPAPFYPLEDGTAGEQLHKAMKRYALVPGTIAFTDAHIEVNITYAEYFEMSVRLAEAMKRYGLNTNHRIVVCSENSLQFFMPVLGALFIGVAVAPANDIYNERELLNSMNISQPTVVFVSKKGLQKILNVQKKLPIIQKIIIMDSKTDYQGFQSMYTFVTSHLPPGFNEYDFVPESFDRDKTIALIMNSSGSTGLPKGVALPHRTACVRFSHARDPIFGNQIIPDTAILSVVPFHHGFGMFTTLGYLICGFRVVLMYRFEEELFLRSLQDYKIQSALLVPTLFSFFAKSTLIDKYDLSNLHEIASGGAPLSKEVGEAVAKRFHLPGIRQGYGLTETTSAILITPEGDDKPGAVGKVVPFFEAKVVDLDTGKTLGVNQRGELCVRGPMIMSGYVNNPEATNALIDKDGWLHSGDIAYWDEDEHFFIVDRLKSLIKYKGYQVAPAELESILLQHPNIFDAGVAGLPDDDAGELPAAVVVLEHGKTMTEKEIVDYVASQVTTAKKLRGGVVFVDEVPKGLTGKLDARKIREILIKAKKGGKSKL

Row | Compound | Potency | activity change, negative = inhibition
1 | COC(=O)c1cc(NC(=O)C2C3C=CC(C3)C2C(=O)O)cc(C(=O)OC)c1 (centres undefined) | inactive | –
2 | Cc1ccc(NC(=O)CCC(=O)N/N=C/c2ccco2)c(C)c1 | inactive | –
3 | O=C(NNC(=S)NC(=O)c1cn(-c2ccccc2)nc1-c1ccccc1)c1ccncc1 | 13.5 µM (active) | –
4 | CCOc1ccc(C(=O)c2cn(Cc3ccc(F)cc3)c3ccc(F)cc3c2=O)cc1 | inactive | –
5 | CC(=O)Nc1ccc(NC(=O)CSc2nnc3c4cc(Br)ccc4n(C)c3n2)cc1 | inactive | –
6 | CC(=O)Nc1nc(C)c(-c2csc(Nc3ccc(S(N)(=O)=O)cc3)n2)s1 | inactive | –
7 | Cc1ccc(NC(=O)c2cn3c4c(ccc(Cl)c4c2=O)OC(C)C3)cc1C (centres undefined) | inactive | –
8 | CCOC(=O)c1[nH]c(C)c(CCC(=O)NCc2ccccc2C)c1C | inactive | –
9 | COc1ccc(OC)c(NC(=O)Cc2cccs2)c1 | inactive | –
10 | CCOC(=O)c1ccc(NC(=O)CC2C(=O)N(c3cccc(OC)c3)C(=O)N2C2CCCCC2)cc1 (centres undefined) | inactive | –
11 | Cc1ccc(C(=O)Nc2nnc(-c3ccncc3)s2)o1 | – | -0.508% [at 2.3 µM]
12 | COc1cccc(CNC(=O)Cc2csc(Nc3nc(=S)[nH]c4ccccc34)n2)c1 | inactive | –
13 | CC(NC(=O)C(=O)N/N=C/c1ccc(Cl)cc1)c1ccccc1 (centres undefined) | inactive | –
14 | CCOC(=O)CSc1nc2ccc(C)cc2[nH]1 | 16.9 µM (active) | –
15 | COC(=O)c1cn(CC(=O)NCc2cccs2)c2ccccc12 | inactive | –
16 | Cc1[nH]n(-c2ccccc2)c(=O)c1/C=N/NC(=O)c1ccoc1C | 21.3 µM (active) | –
17 | CCOc1cccc(NC(=O)c2ccc(F)c(S(=O)(=O)N(CC)c3cccc(C)c3)c2)c1 | inactive | –
18 | Cc1nc(CNS(=O)(=O)c2ccc(Oc3ccccc3)cc2)cs1 | inactive | –
19 | COc1cc(OC)cc(-c2nc(=S)n3ccsc3n2)c1 | inactive | –
20 | COc1ccc(Nc2ncnc3sc(C)cc23)cc1 | 16.9 µM (active) | –
21 | CN(CC(=O)Nc1ccc(Cl)cc1)CC(=O)Nc1cccc2ccccc12 | inactive | –
22 | Cc1ccc2sc(N(Cc3cccnc3)C(=O)C3COc4ccccc4O3)nc2c1C (centres undefined) | inactive | –

Row | Compound | Potency | activity change, negative = inhibition
23 | CCCSc1nsc(N)n1 | inactive | –
24 | Cc1ccccc1CN1CCC(CNC(=O)c2c(C)oc3ncnc(N4CCCCC4)c23)CC1 | inactive | –
25 | CCCCNC(=O)CSc1nc2cc3c(cc2c(=O)n1CCCCCC(=O)NCc1ccc2c(c1)OCO2)OCO3 | inactive | –
26 | O=C(NCCOc1ccccc1)c1ccccc1 | 4.78 µM (active) | –
27 | CCOC(=O)c1c(NC(=O)CCl)sc(C(=O)N(CC)CC)c1C | inactive | –
28 | CCCCOc1ccc(NC(=O)c2cc3c(n(-c4ccc(Cl)cc4)c2=O)CCCC3=O)cc1 | inactive | –
29 | O=C(NCc1ccco1)c1nc(-c2ccccc2)n(-c2ccccc2)n1 | inactive | –
30 | O=c1[nH]c2cccnc2n1-c1ccc([N+](=O)[O-])cc1 | inactive | –
31 | CCOC(=O)Cn1c(=O)n(C2CCCCC2)c2nc(-c3cccc(OC)c3)nc(C(N)=O)c21 | inactive | –
32 | O=C(CNC(=O)c1ccccc1Br)NNC(=O)c1cccs1 | inactive | –
33 | O=C(CNC(=O)c1ccccc1F)c1ccc(Br)cc1 | 2.69 µM (active) | –
34 | Cc1cc(C)nc(SCC(=O)c2ccc(Cl)cc2)n1 | inactive | –
35 | O=C(COC(=O)Cc1ccc(Br)cc1)Nc1ccc(N2CCOCC2)cc1 | inactive | –
36 | Cc1ccccc1NC(=O)Cn1cc(C(=O)c2cccs2)c2ccccc21 | inactive | –
37 | Cc1cccc(-n2ccnc2SCC(=O)Nc2cccc3ccccc23)c1C | inactive | –
38 | COc1ccc(/C(C)=N\NC(=O)c2ccc(-c3ccccc3)cc2)c(F)c1 | inactive | –
39 | COc1ccc(/C=N/OCc2ccccc2C#N)c(OC)c1 | 21.3 µM (active) | –
40 | CC(C)c1ccc(Nc2ncccc2C#N)cc1 | 15.1 µM (active) | –
41 | Cc1cccc(OCCSc2nc3ccccc3n2CC(=O)N2CCCCC2)c1C | inactive | –
42 | COc1ccc(NC(=O)CCCN2C(=O)C(c3ccccc3)Oc3cccnc32)cc1 (centres undefined) | inactive | –
43 | C/C(=C\C(=O)c1ccccc1)Nc1cccc(O)c1 | 3.38 µM (active) | –
44 | COCCN(C(=O)CCC(=O)Nc1nccs1)C(C(=O)NCCC(C)C)c1ccc(F)cc1 (centres undefined) | inactive | –

Row | Compound | Potency | activity change, negative = inhibition
45 | CCOC(=O)/C(C#N)=C/c1ccc(OCC(=O)Nc2ccccc2)c(OC)c1 | inactive | –
46 | O=C(Nc1ccccc1)Nc1nc2ccccc2s1 | 0.849 µM (active) | –
47 | CCOc1ccc2c(c1)cc(CN(C(=O)CC)C1CCCCC1)c1nnnn12 | inactive | –
48 | O=C(NC1=NCCS1)[C@H](Cc1ccccc1)N1C(=O)c2ccccc2C1=O | inactive | –
49 | O=C(CN(c1cc(C(F)(F)F)ccc1Cl)S(=O)(=O)c1ccccc1)NCc1cccnc1 | inactive | –
50 | Cc1ccc2oc3c(c(=O)c2c1)C(c1ccc(O)cc1)N(Cc1ccc2c(c1)OCO2)C3=O (centres undefined) | inactive | –
51 | COC(=O)c1c(NC(C)=O)sc(C(=O)Nc2ccccc2OC)c1C | inactive | –
52 | Cc1cc(OCC(=O)NCC2(N(C)C)CCCCC2)cc(C)c1Cl | inactive | –
53 | COC(=O)c1ccc2c(c1)N(CC(=O)Nc1ccc(C)c(C)c1)C(=O)c1ccccc1S2 | inactive | –
54 | COc1ccc(Cn2cccc(NC(=O)Nc3ccc(C#N)cc3)c2=O)cc1 | inactive | –
55 | CSc1ccc(CCNC(=O)CS(=O)(=O)Cc2nc(-c3ccccc3F)oc2C)cc1 | inactive | –
56 | O=C(Cc1c(F)cccc1Cl)N1CCN(C(=O)c2ccco2)CC1 | inactive | –
57 | CC(C)(C)C1CCc2c(sc3nc(SCC(N)=O)nc(N)c23)C1 (centres undefined) | 4.78 µM (active) | –
58 | COC(=O)c1cc(OC)c(OC)cc1NC(=O)CSc1ccc(C)cc1 | inactive | –
59 | O=C(c1ccc(Cl)c(S(=O)(=O)N2CCCCCC2)c1)N1CCN(c2ccc(O)cc2)CC1 | inactive | –
60 | Cc1cc(N2CCOCC2)nc(-c2ccc(Br)cc2)n1 | inactive | –
61 | Cc1cccc(Nc2nc(C)nc(N)c2S(=O)(=O)c2ccccc2)c1 | inactive | –
62 | CN1CCC(N(C)S(=O)(=O)c2ccc(NC(=O)c3cccc(C#N)c3)cc2)CC1 | inactive | –
63 | CC(=O)NCCc1nc2cc(NC(=O)c3ccccc3)ccc2n1C | 16.9 µM (active) | –
64 | CCN(C(=O)c1sc2cc(OC)ccc2c1Cl)c1ccccc1 | inactive | –
